# Source: PubChem (National Center for Advancing Translational Sciences (NCATS))
# HPGD block: HPGD (human) dehydrogenase inhibition. P15428. purified HPGD, NADH fluorescence kinetic, PGE2 substrate. Potency, µM, inactives show at the highest dose activity change, negative = inhibition, hits mostly inhibitors. hit rate 4.3% among 150,000. AID 894; further: potency means the concentration at half of the fitted maximal effect
# Target sequence (P15428 whole entry, looked up): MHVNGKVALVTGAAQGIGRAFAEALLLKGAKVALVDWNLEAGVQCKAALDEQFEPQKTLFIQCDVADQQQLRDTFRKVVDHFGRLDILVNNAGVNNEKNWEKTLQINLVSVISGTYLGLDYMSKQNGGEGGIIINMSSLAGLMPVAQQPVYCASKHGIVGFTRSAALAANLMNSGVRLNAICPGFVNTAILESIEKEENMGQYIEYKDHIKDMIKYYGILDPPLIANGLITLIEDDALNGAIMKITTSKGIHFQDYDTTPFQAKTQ
#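 20 nM HPGD preincubated 15 min at room temperature with compound in 50 mM Tris-HCl pH 8, 0.01% Tween 20. Started with 1 mM NAD+ and 30 uM prostaglandin E2; NADH fluorescence (360/450 nm) read 5 times over 30-s intervals, last minus first.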
# PNC inhibitor: inhibitors of perinucleolar compartment assembly; activity change (PNC), negative = inhibition, % at 10 µM; PC3M PTB-GFP, PNC prevalence imaging, 16 h; active compounds read low; hit rate 3.1% among 140,000; AID 2417;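 active means readout at or below -70, meaning at least 70% loss of cells showing the perinucleolar compartment, a nuclear body marking cancer cells; inconclusive means readout between -30 and a set limit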;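 further: plate controls were DMSO wells for no effect and camptothecin positive control wells for full effect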
#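 Read-out is percentage of cells bearing a perinucleolar compartment, from automated 20x imaging of fixed, Hoechst-stained PC3M PTB-GFP cells. Cells were seeded 4 h, then exposed 16 h to compound (23 nl of library stock) in duplicate plates.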
# ALDH1A1 inh: blocks purified human ALDH1A1 activity. P00352. Purified ALDH1A1, NADH fluorescence, propionaldehyde substrate. Potency, µM (titrated, usually from 75.3 µM), for inactives: at the highest dose activity, negative = inhibition, most hits filed as inhibitors. hit rate 7.3% among 220,000. AID 1030;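 further: potency means the concentration at half of the fitted maximal effect; plate controls were no enzyme wells and a reference inhibitor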
# Lamin A splicing: LMNA splicing modulation; hit rate 0.01% among 200,000; HeLa LMNA splicing GFP/RFP minigene ratio, 48 h; AID 1487; Potency, µM (series often up to 46.1 µM), for inactives: at the top dose ratio change, negative = inhibition, hits mostly inhibitors; active means well fitted inhibition curve with a large enough effect in the signal ratio, with a control signal flat, not every such curve was filed as active; inconclusive means small, poorly fitted or top-dose-only effect, or effect the other way, or a change in a side signal; the % refers to the signal ratio; further: potency means the concentration at half of the fitted maximal effect
#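 S3 HeLa stable clones carrying a lamin A-EGFP splicing minigene plus DsRed2 were seeded at 600 cells/well in Opti-MEM with 2% FBS, pin-dosed and incubated 48 h at 37°C. Acumen cytometry (488 nm) gave the GFP/RFP total-intensity ratio.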
# KinaseGlo FLuc: blocks Kinase-Glo luciferase, a counter-screen artifact; Q27757; Kinase-Glo luciferase, ATP luminescence, 8 min; Potency, µM (doses to about 38.3 µM), for the others: at the top dose activity change, negative = inhibition, hits mostly inhibitors; hit rate 0.28% among 200,000; AID 1379; active means well fitted inhibition curve with a large enough effect; inconclusive means small, poorly fitted or top-dose-only effect; further: potency means the concentration at half of the fitted maximal effect; nearly all actives have a fitted effect of over 60% in size
#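 Inhibition of Kinase-Glo luciferase light generation was assessed at 10 uM ATP in pH 7.2 imidazole buffer, with luminescence measured after eight minutes at ambient temperature.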
# The depositor's hits bear a star; ? = inconclusive; nt = no result given; [ ] = another dose, or the depositor's remark. This is a sample that favours compounds with a hit; in the whole collection about 10% have one here. Unless noted, the call rests on the fitted dose curve; in most records, active means well fitted inhibition curve with a large enough effect (not every such curve was filed as active); inconclusive means small, poorly fitted or top-dose-only effect, or another doubt; inactive means no such curve, though single readings can be large or run the other way. Unless noted, on the % scale 0 is the no-effect control and ±100 the full control effect.
SMILES,HPGD block,PNC inhibitor,ALDH1A1 inh,Lamin A splicing,KinaseGlo FLuc
CC(C)NC(=O)c1nn2c(C(F)(F)F)cc(-c3ccco3)nc2c1Cl,nt,nt,-1.2%,20.1%[46 µM],0.1%
Cc1nc(SCC(O)CCl)c([N+](=O)[O-])[nH]1 (centres undefined),-5.3%,31.9,14.1µM*,-2.2%,2.4%
CCS(=O)(=O)N1CCCC(C(=O)NC2CCCCC2C)C1 (centres undefined),1.2%,63.1,0.1%,8.9%[0.0737 µM],-1.9%
CNc1ncnc2c1ncn2[C@H]1C[C@H](O)[C@@H](CO)O1,nt,nt,8.4%,nt,nt
CC[C@@H]1Cn2c(c3nc(-c4ccccc4)nc-3n(C)c2=O)N1,?,nt,?,nt,-1.8%
O=C(Nc1ccc2c(c1)OCO2)c1cc(-c2cccnc2)nc2ccccc12,nt,nt,7.94µM*,-13.9%[46 µM],-2.0%
Cc1ccccc1-c1nc2scc(CCNS(=O)(=O)c3ccccc3)n2n1,nt,nt,nt,-1.8%[46 µM],nt
COCCCNC(=O)C(=O)NCC(c1ccc2c(c1)OCO2)N1CCOCC1 (centres undefined),nt,nt,nt,8.2%[46 µM],nt
Cc1cc2c(cc1NS(=O)(=O)c1ccc(F)cc1)n(C)c(=O)c(=O)n2C,nt,nt,nt,3.4%[46 µM],nt
COc1ccc(C2N=C(N)Nc3nc4ccccc4n32)cc1 (centres undefined),nt,nt,nt,0.5%[46 µM],nt
CCOC(=O)c1c(N)sc2c1CCCC2,?,?,20µM*,3.1%,-1.7%
N#Cc1cccc(NC(=O)CSc2ccc3c4c(cccc24)C(=O)c2ccccc2-3)c1,-29.0%,?,17.8µM*,12.4%,-1.2%
O=C(Cn1cnc2c(nnn2Cc2ccccc2F)c1=O)NCc1ccco1,31.6µM*,29.6,-1.8%,16.1%,0.1%
Cc1cc(C)c(S(=O)(=O)c2ccccc2C)c(OCC(C)(C)C)n1,-14.0%,?,12.6µM*,15.5%,-2.8%
Cc1nc2cc(C(=O)O)ccc2n1C1CCCCC1,-7.1%,-100.0*,11.2%,-11.3%,2.4%
Cc1ccc2c(c1)N(C(=O)N1CCC(C(=O)NC3CCCCCC3)CC1)CCO2,nt,nt,nt,7.5%[46 µM],nt
O=C(CSc1nc2ccccc2[nH]1)NC1CCCc2ccccc21 (centres undefined),-7.7%,?,-3.1%,-8.5%,-0.1%
CNc1ccc(Br)cc(C(=O)/C=C/c2ccc3c(c2)OCO3)c1=O,15.8µM*,42.4,6.31µM*,?,-6.8%
Oc1c(N=Nc2ccccn2)ccc2ccccc12,-13.5%,86.2,-0.1%,?,11.2µM*
COc1cc(/C=N/n2c(-c3cc(C)[nH]n3)n[nH]c2=S)cc(OC)c1OC,nt,nt,-3.0%,nt,nt
C=C1/C(=C\C=C2/CCC[C@]3(C)C([C@H](C)CCCC(C)(C)O)CC[C@@H]23)C[C@@H](O)C[C@@H]1O (some centres undefined),nt,nt,-2.1%,nt,nt
COc1cc(/C=C(\NC(C)=O)C(=O)Nc2ccccc2C)ccc1OC(C)=O,0.2%,22.4,28.2µM*,-4.3%,-1.1%
Cc1cccc(Oc2nc(-c3cccc([N+](=O)[O-])c3)nc3ccccc23)c1C,-5.4%,-2.1,3.4%,-0.4%,-2.3%
O=C(Nc1ccccc1)Nc1ccc(C(=O)N2CCOCC2)cc1,15.8µM*,-5.4,3.1%,-7.0%,3.16µM*
O=C(NCc1ccco1)c1scc2c1OCCO2,-29.4%,-23.5,22.4µM*,3.7%,-10.0%
SMILES,HPGD block,PNC inhibitor,ALDH1A1 inh,Lamin A splicing,KinaseGlo FLuc
O=C(O)CNC(=S)N(Cc1ccccc1)Cc1cccnc1,nt,nt,-5.8%,5.0%[46 µM],2.6%
COc1ccc(C(C#N)N2CCC(c3ccccc3)=N2)cc1OC (centres undefined),nt,nt,2.24µM*,?,0.8%
CCC(=O)/C=C1\Sc2ccc(OC)cc2N1CCO,-4.2%,?,7.9%,0.4%,0.5%
COc1ccc2ccccc2c1/C=N/NC(=S)NCCN1CCOCC1,nt,nt,0.9%,nt,-1.3%
NC(N)=NC(N)=Nc1ccccc1 (tested in a mixture with another compound),-6.3%,nt,-10.2%[13.5 µM],nt,0.0%[7.66 µM]
O=C(NN=C1C2CC3CC1CC(Cl)(C3)C2)c1cccs1,nt,nt,3.16µM*,nt,-1.3%
CCc1ccc(NC(=S)Nn2cnnc2)cc1,nt,nt,1.41µM*,5.6%[9.22 µM],4.1%
